PubChem BioAssay (NCI)
This is part of a sample that, as a whole, favours compounds with a hit. Of some 83,000 tested, about 20% had one in any assay.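 Percent growth is the endpoint: 0 to 100 indicates growth inhibition (40 means 60% inhibition), 0 means no net growth, and negative values indicate cell death.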 Values without a mark were called inactive. Active and inactive are the calls of the source. How the source made its calls: active means growth percent below 10; inactive means the rest.

Legend:
Test in all cases: NCI-60 one-dose screen, 48 h (100 = growth as untreated, 0 = no growth, -100 = all killed)
Details in all cases: 10 µM unless noted
K-562 leukemia = tested on: K-562 leukemia
MALME-3M melanoma = tested on: MALME-3M melanoma
MDA-MB-231 breast = tested on: MDA-MB-231 breast
RXF 393 renal = tested on: RXF 393 renal
SF-268 CNS = tested on: SF-268 CNS
SF-295 CNS = tested on: SF-295 CNS
SF-539 CNS = tested on: SF-539 CNS
UACC-257 melanoma = tested on: UACC-257 melanoma
HCT-15 colon = tested on: HCT-15 colon
HT29 colon = tested on: HT29 colon
SNB-75 CNS = tested on: SNB-75 CNS
SNB-19 CNS = tested on: SNB-19 CNS
U251 CNS = tested on: U251 CNS
PC-3 prostate = tested on: PC-3 prostate
SK-MEL-5 melanoma = tested on: SK-MEL-5 melanoma
UACC-62 melanoma = tested on: UACC-62 melanoma
SK-MEL-28 melanoma = tested on: SK-MEL-28 melanoma
SK-MEL-2 melanoma = tested on: SK-MEL-2 melanoma
LOX IMVI melanoma = tested on: LOX IMVI melanoma
M14 melanoma = tested on: M14 melanoma

Structure (SMILES) | growth (K-562 leukemia) | growth (MALME-3M melanoma) | growth (MDA-MB-231 breast) | growth (RXF 393 renal) | growth (SF-268 CNS) | growth (SF-295 CNS) | growth (SF-539 CNS) | growth (UACC-257 melanoma) | growth (HCT-15 colon) | growth (HT29 colon) | growth (SNB-75 CNS) | growth (SNB-19 CNS) | growth (U251 CNS) | growth (PC-3 prostate) | growth (SK-MEL-5 melanoma) | growth (UACC-62 melanoma) | growth (SK-MEL-28 melanoma) | growth (SK-MEL-2 melanoma) | growth (LOX IMVI melanoma) | growth (M14 melanoma)
C#Cc1nc(C2=C(C)C(O)/C(=N/O)C2)cs1 (stereo not given) | 87.2% | 99.5% | -28.1% (active) | 93.7% | 65.3% | 65% | 25.5% | 90.7% | 88.1% | 113% | -85.7% (active) | 109% | 109% | 101% | 94.9% | 88% | 111% | 103% |  | 
COc1cccc(COc2ccc(/C=C3/C(=O)Nc4cc(Cl)ccc43)cc2)c1 |  | 96.7% | 78.2% | 88.7% | 99.5% | 103% | 93% | 104% | 99.6% |  | 84.2% | 97.5% | 98.9% | 84.5% | 93% | 86.7% | 102% | 107% |  | 
Nc1cc(-c2c[nH]c3ccc(Cl)cc23)nc2cc(-c3c[nH]c4ccc(Cl)cc34)nn12 | 4.93% (active) | 90.6% | 49.3% | 75% | 54% | 33.6% | 65.5% | 83.9% | 11.1% |  | 71.9% | 70.5% | 9.85% (active) | 36.4% | 70.9% | 70.4% | 80.8% | 71.6% | -5.92% (active) | 
CCN1C(=S)N(c2ccccc2)C2NC(=O)N(/N=C/C=C/c3ccccc3OC)C21 (stereo not given) | 59.2% | 87.2% | 71.9% | 92.4% | 93.9% | 87.9% | 86.3% | 102% | 67.6% | 98.8% | 71.8% | 87.6% | 89.4% | 90.3% | 92.4% | 81.7% | 95.3% | 120% | 75.4% | 
Cc1nc(-c2cc3ccccc3oc2=O)ccc1C(=O)/C=C/c1ccc(Cl)c(Cl)c1 | 103% | 96.9% | 95.5% | 119% | 99.8% | 95.7% | 92.5% | 120% | 107% | 114% | 95.2% | 98.5% | 99.4% | 101% | 105% | 100% | 106% | 134% | 86.9% | 
CCOC(=O)c1c(Nc2ccccc2)nn2c(N)c(C#N)c(-c3ccc(OC)cc3)nc12 |  | 61.1% | 78.1% | 46% | 61.9% | 42.8% | 52.1% | 95.4% | 84.6% | 76.7% | -15.3% (active) | 76.5% | 71.3% | 66.1% | 87.4% | 80.4% | 78.4% | 89.2% | 71% | 78.6%
O=C1[C@H]2Cc3c([nH]c4ccccc34)[C@@H](c3ccc(Br)cc3)N2C(=O)CN1C1CCN(Cc2ccccc2)CC1 | -28.2% (active) | 62.2% | 49% | 42.7% | 37.5% | 32.4% | 65.4% | 53.3% | 15.8% | -30.9% (active) | 51.1% | 47.8% | 32.3% | 17% |  | 84% | 70.3% | 28.8% |  | 
CCOC(=O)c1csc(NC(=O)CSc2nc3sc4c(c3c(=O)n2-c2ccc(Cl)cc2)CCCC4)n1 | 93.4% | 104% | 94.6% | 100% | 89% | 91.9% | 104% | 100% | 97.7% | 122% | 86.2% | 96% | 98.4% | 92.4% | 78% | 85% | 105% | 105% |  | 
c1ccc(CNc2ncnc3ccc(-c4cnc5[nH]ncc5c4)cc23)cc1 |  | 103% | 63.7% | 33.8% | 58.2% | 74.1% | 69.9% | 95.4% | 77% | 70.6% | 54.5% | 72.7% | 81.6% | 70.3% | 88.4% | 76% | 82.7% | 81.6% | 52.7% | 94.8%
O=C(Oc1ccc2ccc(=O)oc2c1)c1ccc(Cl)cc1 | 115% | 102% | 103% | 116% | 106% | 101% | 101% | 106% | 97.9% | 115% | 112% | 93.2% | 106% | 103% | 101% | 97.3% | 109% | 113% |  | 
CCN1CCN(S(=O)(=O)c2oc(-c3ccc(Cl)cc3)nc2C#N)CC1 |  | -53.6% (active) | 26.7% | -60.2% (active) | 112% | 108% | 53.1% | 89.9% | -35.5% (active) | 2.82% (active) | 87.5% | 95.8% | 96.6% | 87.4% | 95.2% | 88.7% | 53.5% | 104% | -89.2% (active) | -50.6% (active)
Cc1c(NC(=O)CSc2nc3sc4c(c3c(=O)n2-c2ccc(Cl)cc2)CCCC4)c(=O)n(-c2ccccc2)n1C | 90.2% | 102% | 93.4% | 104% | 80.3% | 95.5% | 89.5% | 102% | 93.3% | 101% | 72.6% | 79.7% | 104% | 94.4% | 87.2% | 83.1% | 89.2% | 110% | 89.5% | 
Cn1c(SCC(=O)Nc2ccc(-c3nc4ccc([N+](=O)[O-])cc4[nH]3)cc2)nc2ccccc2c1=O | 93.6% | 87.3% | 78.5% | 73.1% | 83.3% | 77.1% | 78.1% | 87.3% | 78.2% |  | 93.2% | 85.8% | 92% | 68.7% | 84.8% | 75% | 79.4% | 90.7% |  | 
COc1ccc2[nH]cc(-c3cc(N)n4nc(-c5c[nH]c6ccc(OC)cc56)cc4n3)c2c1 | -35.5% (active) | -68.4% (active) | -12.6% (active) | -50.6% (active) | -30% (active) | 25.2% | -89.7% (active) | -21.8% (active) | 1.36% (active) |  | 106% | 78.6% | -87.6% (active) | 5.09% (active) | 3.11% (active) | -53.4% (active) | -69.4% (active) | 72.5% | -63.9% (active) | 
CCOC(=O)c1c(Nc2ccccc2)nn2c(-c3ccco3)c(C#N)cnc12 |  | 94.9% | 80% | 82.1% | 80.5% | 76.7% | 42% | 112% | 91.5% | 100% | 30.5% | 78.3% | 109% | 86.4% | 91.3% | 91% | 90.6% | 90.3% | 81.4% | 107%
Clc1ccc2oc3c(NCCCn4ccnc4)c4ccccc4nc3c2c1 | 4.86% (active) | 57.1% | 27.1% | 23.9% | 38.3% | 30.2% | 24.3% | 78.3% | 13% |  | 42.1% | 51% | 11.6% | 55.4% | 78% | 45.2% | 59% | 110% |  | 
CCOC(=O)c1sc(NCC(=O)Nc2cccc([N+](=O)[O-])c2)c(C(=O)OCC)c1C | 5.97% (active) | -63.7% (active) | -24.5% (active) | -74% (active) | -25% (active) | -77.5% (active) | -35.1% (active) | -6.79% (active) | 2.01% (active) | -42.7% (active) | -37.6% (active) | -6.96% (active) | -7.36% (active) | -9.82% (active) |  | -72.4% (active) | -30.9% (active) | -24% (active) |  | 
N#Cc1nc(-c2ccccc2)oc1S(=O)(=O)N1CCCCC1 |  | -68.8% (active) | 20.6% | -71.8% (active) | 110% | 107% | 77.3% | 94.1% | -35.3% (active) | 2.86% (active) | 94.8% | 95.8% | 94.5% | 88.1% | 93.7% | 96.4% | 85.1% | 97.9% |  | -15.2% (active)
